Key:
Test in all cases: DAPPL (digital affinity profiling via proximity ligation, sequencing); 10 mM Tris-HCl pH 7.5, 50 mM NaCl, 1 mM DTT, 4% glycerol, room temperature, 30 min; GST-TFs on glutathione beads, 16-mer random dsDNA library, 0.1% formaldehyde crosslink after washing; high values mean tight binding
FLI1 = target: T1, FLI1 (Homo sapiens, UniProt Q01543 1-452); details: protein: recombinant; tags: N-terminal GST; dsDNA, one strand shown
T1 sequence: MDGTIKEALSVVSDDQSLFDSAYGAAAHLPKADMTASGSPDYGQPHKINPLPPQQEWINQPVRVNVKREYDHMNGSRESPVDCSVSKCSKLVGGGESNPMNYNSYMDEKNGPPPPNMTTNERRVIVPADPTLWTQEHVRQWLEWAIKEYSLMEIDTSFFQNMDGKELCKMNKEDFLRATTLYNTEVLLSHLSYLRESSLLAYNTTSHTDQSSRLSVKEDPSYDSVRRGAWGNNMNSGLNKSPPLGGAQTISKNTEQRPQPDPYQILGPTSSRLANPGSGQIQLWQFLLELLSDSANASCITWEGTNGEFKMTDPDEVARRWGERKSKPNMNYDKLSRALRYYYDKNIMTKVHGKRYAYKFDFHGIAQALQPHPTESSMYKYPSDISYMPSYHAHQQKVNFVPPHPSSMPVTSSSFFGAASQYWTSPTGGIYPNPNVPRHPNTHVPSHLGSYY
Method in brief: (§1)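 A tag-only sample was pooled with DNA-barcoded human transcription factors that had been expressed in yeast as GST fusions and captured on glutathione beads. The pools were incubated for 30 min at room temperature with 200 nmole of a random double-stranded 16-mer DNA library in Tris/NaCl/DTT/glycerol buffer, then washed, crosslinked with 0.1% formaldehyde, proximity-ligated (BsaI/T4 ligase, 1 h, 37 °C), PCR-amplified and sequenced on an Illumina NextSeq500. Binding signal is each hexamer's read frequency for a factor divided by its frequency for the tag-only sample.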

ELK1 = target: T2, ELK1 (Homo sapiens, UniProt P19419 1-428); details: protein: recombinant; tags: N-terminal GST; dsDNA, one strand shown
T2 sequence: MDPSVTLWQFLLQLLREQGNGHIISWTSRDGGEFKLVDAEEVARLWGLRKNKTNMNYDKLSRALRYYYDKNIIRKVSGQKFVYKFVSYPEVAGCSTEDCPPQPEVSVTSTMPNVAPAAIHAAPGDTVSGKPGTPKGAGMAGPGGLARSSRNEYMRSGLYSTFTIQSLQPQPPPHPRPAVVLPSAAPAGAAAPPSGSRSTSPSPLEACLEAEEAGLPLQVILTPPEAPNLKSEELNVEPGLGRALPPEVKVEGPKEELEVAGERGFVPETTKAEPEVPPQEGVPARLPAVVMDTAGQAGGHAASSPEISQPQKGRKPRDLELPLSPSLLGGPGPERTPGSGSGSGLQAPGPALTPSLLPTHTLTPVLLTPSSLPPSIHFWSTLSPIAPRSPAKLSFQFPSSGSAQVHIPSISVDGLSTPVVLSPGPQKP
Method in brief: as §1

GABPA = target: T3, GABPA (Homo sapiens, UniProt Q06546 1-454); details: protein: recombinant; tags: N-terminal GST; dsDNA, one strand shown
T3 sequence: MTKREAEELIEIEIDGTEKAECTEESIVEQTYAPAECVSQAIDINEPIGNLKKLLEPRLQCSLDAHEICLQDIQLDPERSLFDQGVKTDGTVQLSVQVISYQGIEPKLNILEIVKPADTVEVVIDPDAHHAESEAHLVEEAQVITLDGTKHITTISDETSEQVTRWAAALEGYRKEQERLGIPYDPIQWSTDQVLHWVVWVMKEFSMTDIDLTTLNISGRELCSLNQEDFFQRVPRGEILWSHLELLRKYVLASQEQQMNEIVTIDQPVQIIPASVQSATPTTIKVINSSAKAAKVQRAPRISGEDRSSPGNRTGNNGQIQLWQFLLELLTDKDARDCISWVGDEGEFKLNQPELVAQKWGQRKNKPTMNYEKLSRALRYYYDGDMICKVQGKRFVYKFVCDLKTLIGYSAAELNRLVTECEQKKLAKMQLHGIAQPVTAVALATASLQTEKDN
Method in brief: as §1

ERG = target: T4, ERG (Homo sapiens, UniProt P11308 1-479); details: protein: recombinant; tags: N-terminal GST; dsDNA, one strand shown
T4 sequence: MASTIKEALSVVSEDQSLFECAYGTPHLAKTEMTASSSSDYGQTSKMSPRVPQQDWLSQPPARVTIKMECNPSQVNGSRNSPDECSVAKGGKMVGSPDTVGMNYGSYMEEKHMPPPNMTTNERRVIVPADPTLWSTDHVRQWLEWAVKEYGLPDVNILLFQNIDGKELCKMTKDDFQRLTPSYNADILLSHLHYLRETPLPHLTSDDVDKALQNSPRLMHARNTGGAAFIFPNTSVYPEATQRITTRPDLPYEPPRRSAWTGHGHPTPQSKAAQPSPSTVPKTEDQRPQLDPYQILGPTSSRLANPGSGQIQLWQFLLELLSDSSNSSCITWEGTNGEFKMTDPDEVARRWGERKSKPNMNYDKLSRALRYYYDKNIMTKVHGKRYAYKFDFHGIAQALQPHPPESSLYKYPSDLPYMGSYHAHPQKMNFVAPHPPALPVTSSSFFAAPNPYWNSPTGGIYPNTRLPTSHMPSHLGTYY
Method in brief: as §1

ELF1 = ELF1 (Homo sapiens, UniProt P32519 1-619); details: protein: recombinant; tags: N-terminal GST; dsDNA, one strand shown
Method in brief: as §1

EHF = target: T5, EHF (Homo sapiens, UniProt Q9NZC4 1-300); details: protein: recombinant; tags: N-terminal GST; dsDNA, one strand shown
T5 sequence: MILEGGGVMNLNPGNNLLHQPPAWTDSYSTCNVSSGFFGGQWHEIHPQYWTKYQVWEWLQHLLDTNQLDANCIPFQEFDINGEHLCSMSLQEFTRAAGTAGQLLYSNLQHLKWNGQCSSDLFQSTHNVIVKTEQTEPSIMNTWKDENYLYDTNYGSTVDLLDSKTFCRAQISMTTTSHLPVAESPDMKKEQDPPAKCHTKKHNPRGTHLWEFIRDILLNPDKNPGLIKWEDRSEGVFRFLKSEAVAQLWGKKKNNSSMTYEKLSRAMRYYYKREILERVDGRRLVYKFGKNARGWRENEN
Method in brief: as §1

SPI1 = SPI1 (Homo sapiens, UniProt P17947 1-270); details: protein: recombinant; tags: N-terminal GST; dsDNA, one strand shown
Method in brief: as §1

SPIB = SPIB (Homo sapiens, UniProt Q01892 1-262); details: protein: recombinant; tags: N-terminal GST; dsDNA, one strand shown
Method in brief: as §1

ELK3 = target: T6, ELK3 (Homo sapiens, UniProt P41970 1-407); details: protein: recombinant; tags: N-terminal GST; dsDNA, one strand shown
T6 sequence: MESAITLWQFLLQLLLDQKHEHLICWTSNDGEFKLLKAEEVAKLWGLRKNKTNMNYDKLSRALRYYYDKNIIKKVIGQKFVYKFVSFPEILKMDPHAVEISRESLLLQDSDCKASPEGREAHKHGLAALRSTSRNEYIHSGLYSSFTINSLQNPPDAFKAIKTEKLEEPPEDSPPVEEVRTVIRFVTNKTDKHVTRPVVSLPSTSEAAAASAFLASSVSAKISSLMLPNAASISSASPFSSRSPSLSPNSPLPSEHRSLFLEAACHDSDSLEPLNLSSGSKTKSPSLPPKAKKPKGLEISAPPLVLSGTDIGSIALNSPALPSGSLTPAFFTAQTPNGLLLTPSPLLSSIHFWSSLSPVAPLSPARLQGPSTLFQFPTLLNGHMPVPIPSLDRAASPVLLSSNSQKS
Method in brief: as §1

FEV = target: T7, FEV (Homo sapiens, UniProt Q99581 1-238); details: protein: recombinant; tags: N-terminal GST; dsDNA, one strand shown
T7 sequence: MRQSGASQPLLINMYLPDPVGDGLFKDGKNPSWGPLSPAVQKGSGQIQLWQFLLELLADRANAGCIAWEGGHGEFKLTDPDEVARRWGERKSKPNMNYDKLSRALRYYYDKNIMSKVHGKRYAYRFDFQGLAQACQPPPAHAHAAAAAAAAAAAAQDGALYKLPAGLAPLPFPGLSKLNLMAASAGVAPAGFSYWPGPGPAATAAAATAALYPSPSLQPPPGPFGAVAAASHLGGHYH
Method in brief: as §1

ETV5 = ETV5 (Homo sapiens, UniProt P41161 1-510); details: protein: recombinant; tags: N-terminal GST; dsDNA, one strand shown
Method in brief: as §1

HSF1 = HSF1 (Homo sapiens, UniProt Q00613 1-529); details: protein: recombinant; tags: N-terminal GST; chain copies: 3; dsDNA, one strand shown
Method in brief: as §1

ELF4 = ELF4 (Homo sapiens, UniProt Q99607 1-663); details: protein: recombinant; tags: N-terminal GST; dsDNA, one strand shown
Method in brief: as §1

ELK4 = target: T8, ELK4 (Homo sapiens, UniProt P28324-2 1-405); details: protein: recombinant; tags: N-terminal GST; dsDNA, one strand shown
T8 sequence: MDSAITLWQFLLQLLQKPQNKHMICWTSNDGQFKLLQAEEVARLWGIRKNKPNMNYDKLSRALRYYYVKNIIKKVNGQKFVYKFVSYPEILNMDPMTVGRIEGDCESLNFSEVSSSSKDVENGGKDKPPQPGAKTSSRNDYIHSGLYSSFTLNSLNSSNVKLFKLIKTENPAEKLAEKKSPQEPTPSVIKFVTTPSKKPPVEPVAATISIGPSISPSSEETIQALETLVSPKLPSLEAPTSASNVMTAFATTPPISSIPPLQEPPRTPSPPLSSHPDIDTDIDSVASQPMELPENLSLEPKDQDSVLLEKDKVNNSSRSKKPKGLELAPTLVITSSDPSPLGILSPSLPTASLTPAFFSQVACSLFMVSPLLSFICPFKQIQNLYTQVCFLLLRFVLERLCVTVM
Method in brief: as §1

ELF3 = target: T9, ELF3 (Homo sapiens, UniProt P78545 1-371); details: protein: recombinant; tags: N-terminal GST; dsDNA, one strand shown
T9 sequence: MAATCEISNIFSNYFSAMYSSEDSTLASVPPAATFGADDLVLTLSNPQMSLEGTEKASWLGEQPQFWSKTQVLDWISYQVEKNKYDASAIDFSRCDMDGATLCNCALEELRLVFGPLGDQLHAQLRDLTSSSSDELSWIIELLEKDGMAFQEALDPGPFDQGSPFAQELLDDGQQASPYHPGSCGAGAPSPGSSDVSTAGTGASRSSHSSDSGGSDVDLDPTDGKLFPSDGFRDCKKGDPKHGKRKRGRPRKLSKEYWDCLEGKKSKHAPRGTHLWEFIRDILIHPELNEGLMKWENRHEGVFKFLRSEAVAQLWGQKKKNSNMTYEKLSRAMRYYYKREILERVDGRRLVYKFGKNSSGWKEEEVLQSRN
Method in brief: as §1

CRX = CRX (Homo sapiens, UniProt O43186 1-299); details: protein: recombinant; tags: N-terminal GST; dsDNA, one strand shown
Method in brief: as §1

ETV1 = ETV1 (Homo sapiens, UniProt P50549 1-477); details: protein: recombinant; tags: N-terminal GST; dsDNA, one strand shown
Method in brief: as §1

ETV2 = target: T10, ETV2 (Homo sapiens, UniProt O00321 1-342); details: protein: recombinant; tags: N-terminal GST; dsDNA, one strand shown
T10 sequence: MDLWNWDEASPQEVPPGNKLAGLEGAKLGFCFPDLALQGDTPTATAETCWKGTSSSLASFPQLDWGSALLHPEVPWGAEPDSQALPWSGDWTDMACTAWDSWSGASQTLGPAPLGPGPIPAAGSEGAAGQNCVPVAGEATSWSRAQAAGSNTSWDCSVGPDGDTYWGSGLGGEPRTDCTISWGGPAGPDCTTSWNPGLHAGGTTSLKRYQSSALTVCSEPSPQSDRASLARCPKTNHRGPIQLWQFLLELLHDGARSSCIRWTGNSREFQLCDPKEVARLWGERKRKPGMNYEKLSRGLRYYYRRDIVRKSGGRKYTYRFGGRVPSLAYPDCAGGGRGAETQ
Method in brief: as §1

Chain of ELF1 (P32519 whole entry): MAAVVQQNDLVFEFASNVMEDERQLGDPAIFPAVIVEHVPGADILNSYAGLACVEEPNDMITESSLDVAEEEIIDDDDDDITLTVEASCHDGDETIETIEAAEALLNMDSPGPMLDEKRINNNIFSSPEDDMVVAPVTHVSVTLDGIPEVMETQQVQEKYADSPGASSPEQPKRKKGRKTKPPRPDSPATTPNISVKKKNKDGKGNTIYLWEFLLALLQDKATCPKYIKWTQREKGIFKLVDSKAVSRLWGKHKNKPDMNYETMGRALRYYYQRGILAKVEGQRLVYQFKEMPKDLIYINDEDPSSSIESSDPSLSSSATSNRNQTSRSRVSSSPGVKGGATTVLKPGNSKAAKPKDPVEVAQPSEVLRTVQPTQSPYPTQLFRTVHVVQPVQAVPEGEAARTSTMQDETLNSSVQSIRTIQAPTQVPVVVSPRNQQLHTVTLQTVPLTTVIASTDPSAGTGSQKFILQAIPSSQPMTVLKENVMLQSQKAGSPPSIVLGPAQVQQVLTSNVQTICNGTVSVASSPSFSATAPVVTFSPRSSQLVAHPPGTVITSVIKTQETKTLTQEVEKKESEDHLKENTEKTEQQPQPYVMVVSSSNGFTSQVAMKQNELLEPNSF
Chain of ETV5 (P41161 whole entry): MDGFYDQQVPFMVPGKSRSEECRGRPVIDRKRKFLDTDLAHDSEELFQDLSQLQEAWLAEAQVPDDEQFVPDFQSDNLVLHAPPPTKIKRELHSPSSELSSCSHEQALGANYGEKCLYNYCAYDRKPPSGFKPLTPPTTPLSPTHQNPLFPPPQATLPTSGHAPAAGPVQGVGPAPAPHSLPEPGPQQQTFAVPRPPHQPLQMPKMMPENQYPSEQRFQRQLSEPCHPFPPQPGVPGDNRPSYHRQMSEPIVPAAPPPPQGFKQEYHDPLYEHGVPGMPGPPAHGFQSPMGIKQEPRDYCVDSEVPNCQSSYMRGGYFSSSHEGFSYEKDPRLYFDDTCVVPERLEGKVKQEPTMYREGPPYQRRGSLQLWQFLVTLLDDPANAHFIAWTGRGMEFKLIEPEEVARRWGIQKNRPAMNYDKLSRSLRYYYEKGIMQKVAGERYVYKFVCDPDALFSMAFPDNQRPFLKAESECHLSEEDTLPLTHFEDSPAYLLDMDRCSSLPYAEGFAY
Chain of HSF1 (Q00613 whole entry): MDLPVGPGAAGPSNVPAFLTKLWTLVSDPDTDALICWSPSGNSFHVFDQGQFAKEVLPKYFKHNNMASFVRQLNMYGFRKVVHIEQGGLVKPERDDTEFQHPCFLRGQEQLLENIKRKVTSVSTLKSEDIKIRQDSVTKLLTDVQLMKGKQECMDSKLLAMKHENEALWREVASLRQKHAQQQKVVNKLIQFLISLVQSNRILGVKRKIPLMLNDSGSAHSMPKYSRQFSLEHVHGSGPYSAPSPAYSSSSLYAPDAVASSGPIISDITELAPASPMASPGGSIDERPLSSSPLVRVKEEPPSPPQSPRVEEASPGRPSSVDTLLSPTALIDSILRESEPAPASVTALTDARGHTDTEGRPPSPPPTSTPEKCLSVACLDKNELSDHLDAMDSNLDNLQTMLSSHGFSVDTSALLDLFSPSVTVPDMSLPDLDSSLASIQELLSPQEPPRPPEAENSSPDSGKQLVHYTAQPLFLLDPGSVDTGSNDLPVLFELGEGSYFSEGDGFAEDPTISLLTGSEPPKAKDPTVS
Chain of ETV1 (P50549 whole entry): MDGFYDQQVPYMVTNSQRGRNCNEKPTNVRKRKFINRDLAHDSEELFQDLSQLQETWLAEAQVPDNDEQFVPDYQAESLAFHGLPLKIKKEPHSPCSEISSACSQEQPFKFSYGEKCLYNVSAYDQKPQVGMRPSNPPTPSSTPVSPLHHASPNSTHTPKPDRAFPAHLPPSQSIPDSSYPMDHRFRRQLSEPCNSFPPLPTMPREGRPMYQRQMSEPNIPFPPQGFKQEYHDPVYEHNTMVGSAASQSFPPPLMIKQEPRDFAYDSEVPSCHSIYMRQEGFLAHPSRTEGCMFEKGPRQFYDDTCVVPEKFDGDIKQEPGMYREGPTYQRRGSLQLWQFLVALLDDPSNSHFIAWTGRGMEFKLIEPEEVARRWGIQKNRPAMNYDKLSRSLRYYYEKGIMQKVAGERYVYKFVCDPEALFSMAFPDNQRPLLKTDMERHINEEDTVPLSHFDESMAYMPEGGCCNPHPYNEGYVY
Chain of SPIB (Q01892 whole entry): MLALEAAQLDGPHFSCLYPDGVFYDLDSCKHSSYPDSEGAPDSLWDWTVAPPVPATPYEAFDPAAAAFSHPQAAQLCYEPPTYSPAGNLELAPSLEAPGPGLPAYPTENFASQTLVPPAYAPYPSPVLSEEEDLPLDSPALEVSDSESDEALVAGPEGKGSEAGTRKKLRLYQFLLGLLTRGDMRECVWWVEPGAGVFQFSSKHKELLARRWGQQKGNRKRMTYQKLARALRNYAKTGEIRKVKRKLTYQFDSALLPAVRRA
Chain of CRX (O43186 whole entry): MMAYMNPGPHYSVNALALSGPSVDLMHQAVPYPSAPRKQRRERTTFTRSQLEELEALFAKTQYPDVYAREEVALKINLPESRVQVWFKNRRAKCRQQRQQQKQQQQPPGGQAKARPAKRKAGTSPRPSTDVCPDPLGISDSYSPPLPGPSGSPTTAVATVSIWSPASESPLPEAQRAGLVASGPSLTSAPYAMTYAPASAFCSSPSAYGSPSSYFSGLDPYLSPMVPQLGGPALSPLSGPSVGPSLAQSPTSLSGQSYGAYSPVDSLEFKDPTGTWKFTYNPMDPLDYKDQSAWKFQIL
Chain of ELF4 (Q99607 whole entry): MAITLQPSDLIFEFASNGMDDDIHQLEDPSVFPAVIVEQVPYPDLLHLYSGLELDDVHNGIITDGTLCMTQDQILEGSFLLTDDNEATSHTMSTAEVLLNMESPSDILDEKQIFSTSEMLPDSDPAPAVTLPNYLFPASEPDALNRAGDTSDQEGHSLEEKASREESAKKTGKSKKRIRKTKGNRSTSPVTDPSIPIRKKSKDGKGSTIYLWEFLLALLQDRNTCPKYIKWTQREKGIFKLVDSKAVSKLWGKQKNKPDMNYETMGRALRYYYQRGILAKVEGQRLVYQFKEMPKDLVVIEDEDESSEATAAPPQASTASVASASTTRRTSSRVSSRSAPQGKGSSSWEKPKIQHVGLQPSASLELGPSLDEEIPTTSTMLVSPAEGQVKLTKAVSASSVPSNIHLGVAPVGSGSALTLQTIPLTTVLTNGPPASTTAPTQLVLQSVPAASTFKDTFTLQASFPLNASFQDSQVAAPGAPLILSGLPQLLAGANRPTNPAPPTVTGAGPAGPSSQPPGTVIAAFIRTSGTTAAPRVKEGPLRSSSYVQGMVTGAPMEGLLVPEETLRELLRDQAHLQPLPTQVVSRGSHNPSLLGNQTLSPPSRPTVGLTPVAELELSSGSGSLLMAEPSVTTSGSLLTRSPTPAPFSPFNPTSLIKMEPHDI

Row | Sequence | binding signal (FLI1) | binding signal (ELK1) | binding signal (GABPA) | binding signal (ERG) | binding signal (ELF1) | binding signal (EHF) | binding signal (SPI1) | binding signal (SPIB) | binding signal (ELK3) | binding signal (FEV) | binding signal (ETV5) | binding signal (HSF1) | binding signal (ELF4) | binding signal (ELK4) | binding signal (ELF3) | binding signal (CRX) | binding signal (ETV1) | binding signal (ETV2)
1 | ATCGCT | 1.09 fold enrichment (6-mer frequency, TF over GST control) | 1.09 fold enrichment (6-mer frequency, TF over GST control) | 1.09 fold enrichment (6-mer frequency, TF over GST control) | 1.01 fold enrichment (6-mer frequency, TF over GST control) | 1.04 fold enrichment (6-mer frequency, TF over GST control) | 1.08 fold enrichment (6-mer frequency, TF over GST control) | 1.02 fold enrichment (6-mer frequency, TF over GST control) | 1.14 fold enrichment (6-mer frequency, TF over GST control) | 1.1 fold enrichment (6-mer frequency, TF over GST control) | 1.06 fold enrichment (6-mer frequency, TF over GST control) | 1.07 fold enrichment (6-mer frequency, TF over GST control) | 1.08 fold enrichment (6-mer frequency, TF over GST control) | 1.15 fold enrichment (6-mer frequency, TF over GST control) | 1.06 fold enrichment (6-mer frequency, TF over GST control) | 1.05 fold enrichment (6-mer frequency, TF over GST control) | 1.19 fold enrichment (6-mer frequency, TF over GST control) | 1.08 fold enrichment (6-mer frequency, TF over GST control) | 
2 | TAGTGC | 1.05 fold enrichment (6-mer frequency, TF over GST control) | 1.02 fold enrichment (6-mer frequency, TF over GST control) | 1.12 fold enrichment (6-mer frequency, TF over GST control) |  | 1.1 fold enrichment (6-mer frequency, TF over GST control) |  | 1.05 fold enrichment (6-mer frequency, TF over GST control) | 1.03 fold enrichment (6-mer frequency, TF over GST control) | 1.07 fold enrichment (6-mer frequency, TF over GST control) | 1.02 fold enrichment (6-mer frequency, TF over GST control) | 1.08 fold enrichment (6-mer frequency, TF over GST control) | 1.02 fold enrichment (6-mer frequency, TF over GST control) |  | 1.04 fold enrichment (6-mer frequency, TF over GST control) | 1.03 fold enrichment (6-mer frequency, TF over GST control) | 1.16 fold enrichment (6-mer frequency, TF over GST control) | 1.09 fold enrichment (6-mer frequency, TF over GST control) | 1.02 fold enrichment (6-mer frequency, TF over GST control)
